Compound activity as filed in PubChem.
uPA surface inh: qHTS for Inhibitors of Cell Surface uPA Generation; Potency, µM (top dose mostly 38.3 µM), for the others: top-dose activity change, negative = inhibition, actives largely listed as inhibitors; actives 0.31% (n = 330,000); cell surface uPA generation assay, qHTS; AID 540303, 2011; active means well fitted inhibition curve with a large enough effect; inconclusive means small, poorly fitted or top-dose-only effect; inactive means no such curve, though single readings can be large or run the other way; tested in mouse RAW 264.7 cells; further: potency means the concentration at half of the fitted maximal effect; on the % scale 0 is the no-effect control and ±100 the full control effect; nearly all actives have a fitted effect of over 55% in size
DT40 TDP1 CPT: qHTS for Inhibitors of human tyrosyl-DNA phosphodiesterase 1 (TDP1): qHTS in cells in presence of CPT; chicken DT40 Tdp1-/-;hTDP1 cells + 20 nM CPT, ATP luminescence, 48 h; Potency, µM (doses to about 46.2 µM), for the others: at the top dose activity change, negative = growth inhibition, most hits filed as inhibitors; actives 12% (n = 420,000); AID 686979, 2013; further: potency means the concentration at half of the fitted maximal effect; on the % scale 0 is the no-effect control and ±100 the full control effect; nearly all actives have a fitted effect of over 55% in size
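Chicken DT40 Tdp1-/- cells complemented with human TDP1, 400 cells/well, exposed to compounds plus 20 nM camptothecin for at least 48 h at 37 C; viability read as ATP content by CellTiter-Glo luminescence.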
TDP1 inh: qHTS Assay for Inhibitors of Tyrosyl-DNA Phosphodiesterase (TDP1); Potency, µM (series often up to 130 µM), inactives show at the highest dose activity change, negative = inhibition, hits mostly inhibitors; actives 0.28% (n = 350,000); AID 485290, 2010; Tyrosyl-DNA phosphodiesterase 1 (Homo sapiens), Q9NUW8; recombinant TDP1, AlphaScreen DNA substrate cleavage; further: potency means the concentration at half of the fitted maximal effect; on the % scale 0 is the no-effect control and ±100 the full control effect; nearly all actives have a fitted effect of over 40% in size
Target sequence (Q9NUW8 whole entry, looked up): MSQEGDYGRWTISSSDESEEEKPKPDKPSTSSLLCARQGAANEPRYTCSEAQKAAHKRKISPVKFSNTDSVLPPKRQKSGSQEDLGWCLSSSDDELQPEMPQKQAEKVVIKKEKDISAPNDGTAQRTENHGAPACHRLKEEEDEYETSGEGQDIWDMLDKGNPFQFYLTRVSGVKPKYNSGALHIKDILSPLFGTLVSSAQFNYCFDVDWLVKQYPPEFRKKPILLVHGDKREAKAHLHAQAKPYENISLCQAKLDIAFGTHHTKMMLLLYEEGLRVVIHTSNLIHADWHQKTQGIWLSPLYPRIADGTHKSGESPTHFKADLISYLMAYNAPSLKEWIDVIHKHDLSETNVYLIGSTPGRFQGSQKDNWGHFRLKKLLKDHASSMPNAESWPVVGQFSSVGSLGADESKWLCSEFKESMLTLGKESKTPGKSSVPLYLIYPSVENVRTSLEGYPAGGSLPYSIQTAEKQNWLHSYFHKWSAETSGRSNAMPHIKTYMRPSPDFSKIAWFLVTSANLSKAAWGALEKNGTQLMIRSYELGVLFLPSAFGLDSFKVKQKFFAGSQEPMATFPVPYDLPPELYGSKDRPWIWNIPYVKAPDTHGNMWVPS
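Steps: enzyme plus compound, 15 min RT; add biotin/phosphotyrosine-FITC oligonucleotide (15 nM final), react 5 min; add donor/acceptor beads (10 ug/ml final), 10 min; read AlphaScreen. Tdp1 at 1 nM final.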
miR-21 act: qHTS Assay for Modulators of miRNAs and/orActivators of miR-21. HeLa miR-21 FLuc reporter, luciferase, 48 h. Potency, µM (series often up to 38.3 µM), for the others: at the highest dose activity change, positive = activation, usual class: activators. 340,000 tested, under 10 active. AID 2288, 2010;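 further: % of control where 0% means no effect; miR-21 action dims this reporter so a rising signal means less miR-21 action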
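Luminescence from a firefly luciferase reporter carrying a miR-21 binding site downstream, stably expressed under a CMV promoter in HeLa cells that make miR-21 endogenously, reports miRNA modulation after 48 h compound exposure up to approximately 40uM final.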
DT40 TDP1 no CPT: qHTS for Inhibitors of human tyrosyl-DNA phosphodiesterase 1 (TDP1): qHTS in cells in absence of CPT | AID 686978, 2013 | actives 15% (n = 420,000) | DT40 Tdp1-/- hTDP1 cells, no CPT, ATP luminescence, 48 h | Potency, µM (doses to about 46.2 µM), for the others: at the top dose activity change, negative = growth inhibition, hits mostly inhibitors; further: potency means the concentration at half of the fitted maximal effect; on the % scale 0 is the no-effect control and ±100 the full control effect; nearly all actives have a fitted effect of over 55% in size
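Chicken DT40 Tdp1-/- cells stably complemented with human TDP1 were seeded at 400 cells/well with DMSO in place of 20 nM camptothecin. After compound pinning, cells grew at least 48 hr at 37 °C; viability read by CellTiter-Glo luminescence.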
An asterisk follows results filed as active; ? = inconclusive; · = not tested or not shown; [ ] = remark or other dose. Shown are actives, neighbours in structure and some others; about 16% of the full set was active somewhere. Unless noted, the call rests on the fitted dose curve; in most records, active means well fitted curve in the direction sought with a large enough effect; inconclusive means small, poorly fitted or top-dose-only effect, or another doubt; inactive means no such curve, though single readings can be large; an effect the other way counts as inactive or inconclusive.

SMILES	uPA surface inh	DT40 TDP1 CPT	TDP1 inh	miR-21 act	DT40 TDP1 no CPT
CCOc1ccccc1NC(=O)Cn1c(-c2ccc(Cl)cc2)noc1=O	-7%	-23%	·	-3%	-11%
COc1ccc(F)cc1-c1cc(NC=O)c2ncc(-c3cccc(C(F)(F)F)c3)n2c1	·	5.2µM*	·	·	4.6µM*
CCc1nnc(NC(=O)CCc2ccc(C)o2)s1	·	-23%	4%	-5%	-13%
Cc1cccc(C(=O)Nc2ccc(C(=O)c3ccncc3)cc2)c1	·	?	·	·	15µM*
O=C(NNC(=S)NC(=O)c1cccs1)c1cccnc1	7%	?	-2%	0%	?
O=C(NC1CCN(Cc2ccc(Cl)cc2Cl)CC1)c1ccccc1	-5%	21µM*	·	-4%	18µM*
CCOc1cc(CNCCc2ccc(S(N)(=O)=O)cc2)ccc1OCC(=O)NC1CCCCC1	-6%	?	6%	25%	23µM*
COc1ccc(Nc2ncnc3sc(-c4ccccc4)cc23)cc1OC	6%	?	7%	-13%	?
CCOc1ccccc1NC(=O)C1CCCN(c2c(CC)c(C)nc3ncnn23)C1 (stereo not drawn)	-3%	21µM*	·	0%	21µM*
CCCCCCCC(=O)N/N=C/c1ccc(Br)cc1	·	?	0%	0%	15µM*
Cc1cccc(N2CCN(C(=O)Cc3c(C(=O)O)c(C)cn3C)CC2)c1C	·	5%	4%	-2%	-25%
CC(C)C[C@H](NC(=O)C1CCN(S(=O)(=O)c2ccccc2)CC1)C(=O)NCc1cccnc1	5%	13%	0%	0%	-2%
O=C(Cn1cc(C(F)(F)F)ccc1=O)N/N=C/c1ccccc1O	-5%	16µM*	4%	17%	7.3µM*
CCCCOc1ccc(C(=O)NCCc2sc(-c3cccc(F)c3)nc2C)cc1	·	?	-1%	9%	?
COc1ccc(CC(=O)NCC2CCCN(Cc3ccc(OC)cc3F)C2)cc1 (stereo not drawn)	21%	-8%	·	-1%	?
COc1cc2nc(=S)n3[nH]c(CCn4nc(C)cc4C)nc3c2cc1OC	2%	1.6µM*	11%	12%	1.3µM*
Cc1cccc(CNc2ccnc(-c3ccccc3C(F)(F)F)n2)c1	·	18µM*	·	·	?
Cc1ccc(Cl)cc1N1CCN(C(=O)CSc2nnc3n2C(C)(C)Cc2ccccc2-3)CC1	-10%	9.2µM*	1%	15%	7.3µM*
COc1cccc(C(=O)Nc2ccccc2C(=O)NC2CC2)c1	10%	?	4%	-3%	0%
COC(=O)C[C@H]1c2cc(F)ccc2S(=O)(=O)N1c1ccccc1	-16%	6%	·	·	-15%
CCOc1ccc(NC(=O)N(CCN2CCOCC2)Cc2ccc3c(c2)CCCN3CC)cc1	7%	?	11%	-17%	-4%
CC(C)C[C@H](NC(=O)c1nc[nH]c1C(=O)NC(c1ccccc1)c1ccccc1)C(=O)OCc1ccccc1	-9%	?	9%	0%	?
O=C(CSc1cccc(C(F)(F)F)c1)NCc1ccccc1	-2%	5%	0%	-4%	-21%
Cc1cc(C)cc(NC(=O)Nc2ccccc2N2CCCCC2)c1	2%	?	8%	-13%	16µM*
O=C(/C=C/c1ccc(-c2ccccc2[N+](=O)[O-])o1)c1ccc(Br)cc1	·	?	5%	-6%	16µM*
N#C/C(=N\Nc1ccc(Cl)cc1)C(N)=S	-4%	5.8µM*	9%	21%	5.8µM*
